Data from the supplement of paper PMC8728848.
The sample as a whole holds a higher share of the strongest signals than the screen did.

Tests used:
Experiment in all cases: glycan array binding signal (z-score within array); higher = stronger binding
Conditions in all cases: glycan notation: IUPAC condensed, linker removed
Fuc(a1-2)Gal = molecular target: Fuc(a1-2)Gal
In short: (§1)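 Arrays were curated from the Consortium for Functional Glycomics database, 3228 in total, and kept only where the protein sequence was available. Binding is expressed as a within-array Z-score. This score was averaged across arrays of the same protein sequence at different concentrations or buffers and across linkers, and negative values can be read as non-binding.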

[1] = molecular target: Fuc(a1-2)Gal(b1-4)[Fuc(a1-3)]GalNAc(b1-3)Gal(b1-4)[Fuc(a1-3)]GlcNAc(b1-3)Gal(b1-4)[Fuc(a1-3)]GalNAc
In short: as §1

[2] = molecular target: Fuc(a1-3)[Gal(b1-4)]GlcNAc(b1-4)Gal(b1-4)[Fuc(a1-3)]GlcNAc(b1-4)Gal(b1-4)[Fuc(a1-3)]GlcNAc
In short: as §1

Gal(b1-3)GalNAc = molecular target: Gal(b1-3)GalNAc
In short: as §1

[3] = molecular target: Gal(b1-3)GalNAc(b1-3)Gal(b1-4)GlcNAc
In short: as §1

[4] = molecular target: Gal(b1-3)[GlcNAc(b1-6)]GalNAc
In short: as §1

[5] = molecular target: Gal(b1-4)GlcNAc(b1-3)GalNAc
In short: as §1

Gal4S6S(b1-4)GlcNAc = molecular target: Gal4S6S(b1-4)GlcNAc
In short: as §1

GalNAc(b1-4)GlcNAc = molecular target: GalNAc(b1-4)GlcNAc
In short: as §1

Glc(a1-6)Glc(a1-6)Glc = molecular target: Glc(a1-6)Glc(a1-6)Glc
In short: as §1

[6] = molecular target: Man(a1-2)Man(a1-2)Man(a1-3)Man
In short: as §1

[7] = molecular target: Man(a1-2)Man(a1-3)[Man(a1-2)Man(a1-6)]Man
In short: as §1

[8] = molecular target: Man(a1-2)Man(a1-3)[Man(a1-3)[Man(a1-6)]Man(a1-6)]Man(b1-4)GlcNAc(b1-4)GlcNAc
In short: as §1

[9] = molecular target: Man(a1-3)[Man(a1-6)]Man(a1-6)[Man(a1-3)]Man(b1-4)GlcNAc(b1-4)GlcNAc
In short: as §1

[10] = molecular target: Man(a1-3)[Man(a1-6)]Man(b1-4)GlcNAc(b1-4)GlcNAc
In short: as §1

[11] = molecular target: Neu5Ac(a2-3)Gal(b1-3)GalNAc(b1-3)Gal(a1-4)Gal(b1-4)Glc
In short: as §1

[12] = molecular target: Neu5Ac(a2-3)[GalNAc(b1-4)]Gal(b1-4)GlcNAc
In short: as §1

Neu5Gc(a2-3)Gal(b1-4)Glc = molecular target: Neu5Gc(a2-3)Gal(b1-4)Glc
In short: as §1

B1: ASA (Allium sativum) (protein)
chain: KAHEKERMGRNTPSAKLMSIAAVAAILTILASTCMARNLLTNGEGLYAGQSLNVEPYHFIMQEDCNLVLYDHSTAVWATNTDIPGKKECRAVLQSDGNFVVYDADGRPLWASHSVRGNGNYVLVLQEDGNVVIYGSDIWSTGTYVKAARGPVVVAMNGTVDGGSLIRPVIVNKNHVPVIRKVGTLSRNILRNDEGLYAGQSLDVEPYHFIMHEDCNLVLYDHSTAVWASNTDIPGKKGCKAVLQSDGNFVVYDAEGRSLWASHSVRGNGNYVLVLQEDGNVVIYGSDIWSTDTYRKSARGPVIRKVGTLAGAA
glycan array binding signal (z-score) (Fuc(a1-2)Gal): -0.156 | glycan array binding signal (z-score) [1]: -0.081 | glycan array binding signal (z-score) [2]: -0.229 | glycan array binding signal (z-score) (Gal(b1-3)GalNAc): -0.222 | glycan array binding signal (z-score) [3]: -0.231 | glycan array binding signal (z-score) [4]: -0.211 | glycan array binding signal (z-score) [5]: -0.23 | glycan array binding signal (z-score) (Gal4S6S(b1-4)GlcNAc): -0.222 | glycan array binding signal (z-score) (GalNAc(b1-4)GlcNAc): -0.151 | glycan array binding signal (z-score) (Glc(a1-6)Glc(a1-6)Glc): -0.228 | glycan array binding signal (z-score) [6]: 6.7 | glycan array binding signal (z-score) [7]: 2.2 | glycan array binding signal (z-score) [8]: 6.08 | glycan array binding signal (z-score) [9]: 5.45 | glycan array binding signal (z-score) [10]: 6.64 | glycan array binding signal (z-score) [11]: -0.228 | glycan array binding signal (z-score) [12]: -0.172 | glycan array binding signal (z-score) (Neu5Gc(a2-3)Gal(b1-4)Glc): -0.208
